According to PubChem BioAssay AID504546 (Broad Institute, 2011):
Inconclusive results are not listed. Values without a mark were called inactive.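 Rule for the calls: active = every repeat run fits a falling-signal curve with half-maximal potency within ten times top tested dose; inconclusive = runs disagree, or flat moderate drop, or poor fit; inactive = every run inactive, including signal moving upward.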

experiment: inhibition of ADP-Glo detection reagents, dose response, artefact control for CDK5 inhibitor project, biochemical, luminescence, cherry-picked samples, set 2 (AID 504546); details: ADP-Glo detection reagent counter screen, 5 uM ADP; series mostly up to 30 µM; activity change, negative = inhibition: at the top concentration;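 note: 0% = DMSO wells and -100% = wells lacking ADP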

Structure (SMILES)	activity change, negative = inhibition [%]
CC(C)n1cnc2c(N(C)c3cccc(Cl)c3)nc(N(CCO)CCO)nc21	12.7
Oc1ccc(-c2nc(-c3ccc(O)c(O)c3)cs2)cc1	8.38
NC(=O)c1cc([N+](=O)[O-])c(Cl)cc1NCc1cccnc1	3.23
CC(C)n1cnc2c(Nc3cccc(Cl)c3)nc(NCCCO)nc21	-8.77
Cc1nn(-c2ncccn2)c2c1C(=O)CC(C)(C)C2Br (stereo not given)	5.02
Oc1ccc(/C=N/Nc2cccc(Cl)n2)c(O)c1	-0.095
O=C(O)c1ccc(/C=N/Nc2ccc(C(F)(F)F)cn2)cc1	-6.31
CC(C)=CCNc1ncnc2c1c(C#N)cn2C1OC(CO)C(O)C1O (stereo not given)	-6.7
Nc1ncnc2c1ncn2C1OC(CO)C(O)C1O (stereo not given)	12.3
COc1cc2ccccc2ccc1=NO	15.2
COc1ccc2oc(C(=O)NCCC(C)C)c(C)c2c1	13.2
Nc1nc(Nc2ccccc2)sc1C(=O)c1ccccc1	17.3
COc1ccc(C(=O)c2sc(Nc3ccccc3F)nc2N)cc1	-6.41
CC(C)(C)C(=O)c1sc(Nc2ccccc2)nc1N	13.1
C=CC(=O)Nc1ccc(Nc2ccnc(Nc3ccc(N4CCN(C)CC4)cc3)n2)cc1	15.2
Cc1nn(-c2ccc(Cl)cn2)c2c1C(=O)CC(C)(C)C2Br (stereo not given)	1.63
Clc1cnc(N/N=C/c2ccncc2)c(Cl)c1	-11.8
C=CCNc1nc(N)c(C(=O)c2ccc3c(c2)OCO3)s1	-0.228

Structure (SMILES)	activity change, negative = inhibition [%]
COc1ccc(S(=O)(=O)Nc2c(C(=O)O)[nH]c3ccc(OC)cc23)c(OC)c1	14.8
Cc1ccc(-n2nc(C)c3c2C(Br)C(C)(C)CC3=O)nc1 (stereo not given)	14.4
C=CCNC(=O)c1n[nH]c2c1CC(C(C)(C)CC)CC2 (stereo not given)	10.3
Nc1nc(Nc2ccccc2)nc(NCCO)c1[N+](=O)[O-]	16.5
Cc1cc(-c2nsc(=O)o2)c(S(C)(=O)=O)s1	2.16
O=C1NC(=O)C(c2ccccc2[N+](=O)[O-])=C1Nc1ccc(O)c(Cl)c1	-4.98
Cc1ncc(CO)c(/C=N/Nc2ccc(C(F)(F)F)cn2)c1O	5.08
COc1cc(/C=N/Nc2ccc(C(F)(F)F)cn2)ccc1O	-6.89
O=C(NNC(=O)c1ccccn1)c1ccc(OC(F)F)cc1	5.32
Nc1nc(Nc2cccc(Cl)c2)nc(NCCO)c1[N+](=O)[O-]	16.8
O=C(NNC(=O)c1ccco1)c1ccccc1	4.63
CC(C)n1cnc2c(Nc3cccc(F)c3)nc(NCCO)nc21	-1.25
FC(F)(F)c1ccc(N/N=C/c2cccnc2)nc1	18.8
Cc1ccc2nc(NCc3ccccc3)c(C#N)cc2c1	16.2
COc1cccc(C(=O)N2CCN(c3ccccn3)CC2)c1	15.6
CC[C@H](CO)Nc1nc(Nc2cccc(Cl)c2)c2ncn(C(C)C)c2n1	15.9
COc1ccc2nc(C)cc(Nc3ccc(C)cc3)c2c1	13.1
